Bioassay records deposited in PubChem by National Center for Advancing Translational Sciences (NCATS).
Most compounds without a hit are left out; they make up all but 2.2% or so of the library.
Mito fusion act – blocks mitochondrial division or promotes mitochondrial fusion; S. cerevisiae fusion-defective mutant growth rescue, CellTiterGlo 48 h; Potency, µM (doses to about 46.1 µM), inactives show at the top dose growth rescue (activation), most hits filed as activators; hit rate 0.23% among 320,000; AID 485298; also: % of control where 0% means no effect; nearly all actives have a fitted effect of over 45% in size
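Temperature-sensitive fusion-defective S. cerevisiae (e.g. fzo1-1, mgm1-5) were grown with compound in YPEG medium (3% ethanol, 3% glycerol) for 48 hours at 37C. Growth rescue was measured as viability by CellTiterGlo luminescence after 10 minutes at ambient.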
FUS yeast rescue – rescues growth of FUS-expressing yeast; S. cerevisiae FUS-expressing, growth rescue, OD600, 24 h; AID 1347120; hit rate 0.24% among 390,000; Potency, µM (highest dose often 76.6 µM), hits mostly activators;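 also: plate controls were DMSO vehicle for no effect and reference control for full effect; nearly all actives have a fitted effect of over 55% in size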
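Steps: raffinose overnight preculture; dilution to OD 0.005 in 2% galactose minimal medium; compound addition (concentration series); 24hr at 30C, 99% humidity; absorbance read at 600 nm.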
TDP-43 yeast inh – rescues yeast growth from TDP-43 toxicity; TDP-43 expressing yeast growth rescue, BacTiter-Glo, 24 h; AID 652104; hit rate 1.8% among 410,000; Potency, µM (highest dose often 46.1 µM), for the others: top-dose growth rescue (activation), actives largely listed as activators; also: % of control where 0% means no effect; nearly all actives have a fitted effect of over 50% in size
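Growth rescue of TDP-43-toxic yeast measured as ATP luminescence (BacTiter-Glo). Cells grown to mid-log in raffinose, induced in galactose at OD600=0.02, exposed to compound 24 hr at 30 deg C.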
Abeta rescue – compounds reversing amyloid beta toxicity in yeast. yeast expressing A-beta42, growth rescue, OD600, 48 h; response scale: 0% DMSO, 100% iron-clioquinol control. hit rate 0.063% among 410,000. Potency, µM (titrated, usually from 46.1 µM), actives largely listed as activators; also: nearly all actives have a fitted effect of over 55% in size
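Yeast A-beta toxicity model in growth medium with pinned compounds, 48 h at 30 C; growth read as absorbance at 600 nm. Normalized to FeCl3/clioquinol equimolar mix (positive) and DMSO (negative).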
aSyn rescue – rescues yeast growth from alpha-synuclein toxicity | Yeast expressing alpha-synuclein, growth rescue, BacTiter-Glo, 24 h | Potency, µM (doses to about 46.1 µM), for the others: at the highest dose growth rescue (activation), most hits filed as activators | hit rate 0.14% among 370,000 | AID 652106; also: % of control where 0% means no effect; nearly all actives have a fitted effect of over 65% in size
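Galactose-induced alpha-syn yeast (OD600=0.02, raffinose-pregrown) + pinned cpd, 24 hr, 30 deg C; growth by BacTiter-Glo luminescence. Growth restoration scores as activation.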
* hit, by the source's call; i = inactive; ? = inconclusive; · = no result given; ! = a repeat was not active; [ ] = remark or other dose. Calls follow the shape of the dose curve; as a rule, active = well fitted curve in the direction sought with a large enough effect; inconclusive = small, poorly fitted or top-dose-only effect, or another doubt; inactive = no such curve, though single readings can be large; an effect the other way counts as inactive or inconclusive. Potency is read from the fitted curve at half-maximal effect.

SMILES	Mito fusion act	FUS yeast rescue	TDP-43 yeast inh	Abeta rescue	aSyn rescue
O=C(C[n+]1ccccc1)c1ccc(I)cc1	·	·	·	·	-1.1%
O=C(CCCC(=O)OCC(Cl)=C(Cl)Cl)Nc1cccc(F)c1	0.4%	i	14.1µM*	i	5.6%
CC(C)CC1C(=O)N(Cc2cn(CCC3OCCO3)nn2)CCS(=O)(=O)N1Cc1ccc(-c2ccccc2)cc1 (stereo not drawn)	·	?	22.4µM*	i	0.0%
Brc1ccc(/C=C2\C=Cc3ccccc32)cc1	·	·	·	·	8.3%
CCOCCCn1c(SCC(=O)Nc2ccccc2OC)nc2c(oc3ccccc32)c1=O	·	?	22.4µM*	i	·
C=CCc1c(C)nc2nc(SCC(=O)Nc3cccc(Cl)c3)nn2c1C	·	i	31.6µM*	i	·
Nn1c(SCC(=O)Nc2ccc(OCc3ccccc3)cc2)nnc1-c1cc(-c2ccc(Cl)cc2)n[nH]1	·	i	·	·	·
COCCNC(=O)c1ccc(CSc2nc3ccccc3s2)cc1	0.9%	i	?	i	-3.4%
C=CCC[C@H](Cc1ccc(F)cc1)C(=O)OC[C@@H](NC(=O)[C@@H](CC=C)CC(=O)N[C@@H](CO)Cc1ccccc1)C(C)(C)C	·	12.6µM*	-30.3%	i	-1.4%
Clc1cc2cccnc2c2ncccc12	9.2%	i	1.5%	i	-3.6%
O=c1ccn(Cc2ccccc2)c(SCc2ccccc2)n1	·	·	7.6%	i	-1.1%
COc1ccc(Cl)cc1NC(=O)COC(=O)C1CCCCC1	22.9%	i	12.6µM*	?	0.9%[1.84 µM]
COc1ccc(C(=O)N2CCN(c3ccccc3OC)CC2)cc1	-10.3%	i	?	i	10.4%
O=C(O)c1ccccc1NC(=O)N1c2ccccc2Sc2ccccc21	·	i	20µM*	i	·
CCn1c(/C=C/c2ccccc2F)nc2ccccc2c1=O	0.3%	i	8.91µM*	i	-5.4%
CCCNC(=O)NC(=O)CSc1cccc(C(F)(F)F)c1	-22.5%	i	17.8µM*	i	4.4%
CCCC1CCC2(CC1)CCC2OC(=O)Nc1cccc(Cl)c1 (stereo not drawn)	·	i	·	·	·
CCCOc1ccc(C(=O)NNC(=S)NC(=O)c2ccccc2)cc1	-59.0%	i	?	i	56.8%
Cn1nc(C(=O)Nc2ccc(F)c(Cl)c2)c2c1-c1ccccc1S(=O)(=O)C2	·	i	27.7%	i	·
Oc1c(Br)cc(Br)cc1CNc1cnc2ccccc2c1	-6.1%	i	20µM*	i	15.3%
Cn1c(=O)oc2cc(S(=O)(=O)NC(Cc3ccccc3)C(=O)Nc3ccc(F)c(Cl)c3)ccc21 (stereo not drawn)	·	i	4.4%	i	·
O=C(COc1ccc(Cl)cc1Cl)NNC(=S)NCc1ccco1	11.2%	i	14.9%	?	7.2%
CCc1cc(C(=O)c2ccccc2)c(N)s1	-2.3%	i	11.2µM*	i	1.5%
CC(=O)c1c(C)oc2ccc(N(C(=O)c3ccncc3)S(=O)(=O)c3ccc(F)cc3C)cc12	·	?	20µM*	i	·
CCc1nc2ccc(C(=O)Nc3cccc(OC)c3)cn2c1N(C)CCCc1ccccc1	·	?	35.5µM*	i	-34.2%
SMILES	Mito fusion act	FUS yeast rescue	TDP-43 yeast inh	Abeta rescue	aSyn rescue
Cc1cn(C2OC(COC(=O)c3ccccc3)C(OC(=O)c3ccccc3)C2OC(=O)c2ccccc2)c(=O)[nH]c1=O (stereo not drawn)	5.6%	25.1µM*	-16.4%	i	22.6%
Cc1cc(C)c2oc(-c3cccc(N)c3)nc2c1	-24.7%	i	11.2µM*	i	6.5%
COc1ccccc1NC(=O)COC(=O)/C=C/c1cccs1	·	·	14.1µM*	i	5.7%
S=c1[nH]nc(-c2ccc(Cl)cc2)n1/N=C/C=C/c1ccco1	1.8%	?	-20.6%[1.82 µM]	5.01µM*	14.7%
CC(C)CNc1ncnc2onc(-c3ccc(Cl)cc3)c12	·	i	11.2µM*	i	·
Cc1ccccc1C(=O)Oc1ccc(Cl)cc1C(=S)N1CCOCC1	-3.0%	i	12.6µM*	i	-9.3%
C(#CC1=CCCCC1)CNCC1CC1	·	i	·	·	·
Cc1ccccc1NC(=O)[C@@H]1CCCN1S(=O)(=O)c1cccc2cccnc12	·	i	·	·	·
COc1ccc(CC(=O)O/N=C(\N)c2ccccn2)cc1	-7.5%	i	-5.4%	i	-7.2%
O=C1Cc2ccccc2C(=O)N1	·	i	22.4µM*	i	-8.0%
O=C(/C=C\c1ccccc1)Nc1ccc(NC(=O)c2ccco2)cc1	4.1%	i	35.5µM*	i	6.6%
Cc1cccc(NC(=O)CCS(=O)(=O)c2ccccc2)c1C	·	i	·	·	·
Clc1ccc(N2COC3c4cccc5cccc(c45)C32)cc1 (stereo not drawn)	13.9%	i	10µM*	i	12.5%
O=C(NCCc1nc2ccccc2n1CCCOc1ccc2ccccc2c1)C1CCCCC1	·	·	·	·	0.1%
CCCc1ccc(NC(=O)C2CCCN(c3cnccn3)C2)cc1 (stereo not drawn)	?	i	31.6µM*	i	?
CCCCNC(=O)O[C@H]1CC[C@@]23CCCN2C(=O)CCC[C@H]3[C@H]1CCC	·	i	·	·	·
CC(C)NS(=O)(=O)c1ccc2[nH]c3nc(SCC(=O)Nc4ccc(F)c(F)c4)nnc3c2c1	·	·	·	·	-11.6%
CCOC(=O)c1cc(-c2ccccc2)n(CCC(=O)NCCc2cccc(C)c2)c1C	·	?	?	i	·
O=C(c1ccco1)N1N=C(c2cccs2)CC1c1ccccc1O (stereo not drawn)	17.6%	·	11.5%	i	19.1%
COc1ccc([C@H]2CC(=O)C=C(c3cc(C)ccc3F)C2)cc1	?	?	20µM*	?	?
Cc1ccc(F)cc1NS(=O)(=O)c1ccc(Cl)s1	11.3%	i	35.5µM*	i	12.8%[1.84 µM]
O=C(Cc1c(Cl)cccc1Cl)Nc1ccncc1	2.9%	i	-16.4%	i	2.1%
O=C(NCCCN1CCN(c2cccc(Cl)c2)CC1)c1cnn(-c2ccc(F)cc2)c1-n1cccc1	·	i	7.3%	i	-18.6%
Cc1ccc(CNC(=O)CSc2nc3ccsc3c(=O)n2-c2ccc(Br)cc2)cc1	·	i	3.2%	i	·
Cc1ccc(/C(N)=N/OC(=O)Cc2cccc3ccccc23)cc1	-9.2%	i	14.1µM*	i	-20.3%
SMILES	Mito fusion act	FUS yeast rescue	TDP-43 yeast inh	Abeta rescue	aSyn rescue
CCCCCCCCN1C(=O)[C@H](CC(=O)NCc2ccc(OC)c(OC)c2)C[C@@]2(C(=O)OCC)CCC=C12	·	?	28.2µM*	i	-4.7%
O=C(CCCCCBr)N1CCC(CC2CC(c3ccc(Cl)cc3)=NO2)(C(=O)NCC2CCCCC2)CC1 (stereo not drawn)	1.0%	i	13.5%	i	0.8%
COc1ccc(Cn2cc(CN3CCc4onc(-c5ccc(Br)cc5)c4C3=O)nn2)cc1	·	?	17.8µM*	i	18.8%
O=S(=O)(Oc1ccc(C(=S)N2CCOCC2)cc1)c1ccc(Cl)cc1	-0.5%	i	17.8µM*	i	2.9%
COc1cccc(N/C(SC)=C(/C#N)C(=O)NCc2cccs2)c1	-8.2%	i	14.1µM*	i	-5.1%
Cc1cccc(NC(=O)CSc2cccc3cccnc23)c1	-5.3%	i	?	i	?
